Experimental data as given in PubChem BioAssay (Tox21).
Where “and” joins values, the source holds several entries; their conditions need not be identical. Equal entries are not always repeated. Results filed as inconclusive are left out. Some structures have more than one record in an assay (separate samples or runs), and their calls can disagree. Calls of active or inactive are those of the source. Unless noted, the call rests on the fitted dose curve; in most records, active means well fitted curve in the direction sought with a large enough effect in the repeat runs; inconclusive means weak or mixed curves; inactive means no such curve, though single readings can be large; an effect the other way counts as inactive or inconclusive.

How the values were obtained:
[1] = qHTS assay to test for compound auto fluorescence at 535 nm (green) in HEK293 cells (AID 720680)
[2] = qHTS assay to test for compound auto fluorescence at 460 nm (blue) in HEK293 cell free culture (AID 720681)
Summary of the method: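 Test compounds were pinned into cell-free culture medium (DMEM with 10% FBS) and fluorescence was read directly at Ex/Em 405/460 nm. Signals were expressed as fluorescence equivalents of triamterene, with DMSO vehicle as control.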

[3] = qHTS assay to test for compound auto fluorescence at 535 nm (green) in HEK293 cell free culture (AID 720682)
Summary of the method: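 Measurement is a direct plate read of green fluorescence (485 nm in, 535 nm out) after compound addition to serum-supplemented DMEM lacking cells, with fluorescein used to express intensities.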

[4] = qHTS assay to test for compound auto fluorescence at 590 nm (red) in HEK293 cell free culture (AID 720683)
Summary of the method: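 Tox21 10K library compounds were pinned into cell-free DMEM with 10% FBS and fluorescence was read at excitation 540 nm. Activity is expressed as Rose Bengal sodium equivalency.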

[5] = qHTS assay to test for compound auto fluorescence at 590 nm (red) in HepG2 cell free culture (AID 720684)
Summary of the method: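 Ex 540 / Em 590 nm read of compound in cell-free MEM (10% FBS). Rose Bengal sodium reference.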

[6] = qHTS assay to test for compound auto fluorescence at 460 nm (blue) in HepG2 cell free culture (AID 720685)
Summary of the method: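 Cell-free plates of MEM plus 10% FBS received 23 nL compound or DMSO vehicle; blue-channel (405/460 nm) intensity scored against triamterene as reference fluorophore.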

[7] = qHTS assay to test for compound auto fluorescence at 535 nm (green) in HepG2 cell free culture (AID 720686)
[8] = qHTS assay to test for compound auto fluorescence at 460 nm (blue) in HepG2 cells (AID 720687)
Summary of the method: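 Cells (2,000/well in MEM with 10% FBS) attached overnight at 37 C, then were exposed to compound or DMSO for 1 hr at 37 C, 5% CO2. Fluorescence read at Ex/Em 405/460 nm, expressed as triamterene-equivalent signal.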

[9] = target: Glucocorticoid receptor (Homo sapiens) (UniProt P04150); experiment: qHTS assay to identify small molecule agonists of the glucocorticoid receptor (GR) signaling pathway (AID 720691; active means well fitted activation curve with a large enough effect in the signal ratio in the repeat runs, not every such curve was filed as active; the % refers to the signal ratio)
Sequence of Glucocorticoid receptor (Homo sapiens) (P04150 whole entry, looked up): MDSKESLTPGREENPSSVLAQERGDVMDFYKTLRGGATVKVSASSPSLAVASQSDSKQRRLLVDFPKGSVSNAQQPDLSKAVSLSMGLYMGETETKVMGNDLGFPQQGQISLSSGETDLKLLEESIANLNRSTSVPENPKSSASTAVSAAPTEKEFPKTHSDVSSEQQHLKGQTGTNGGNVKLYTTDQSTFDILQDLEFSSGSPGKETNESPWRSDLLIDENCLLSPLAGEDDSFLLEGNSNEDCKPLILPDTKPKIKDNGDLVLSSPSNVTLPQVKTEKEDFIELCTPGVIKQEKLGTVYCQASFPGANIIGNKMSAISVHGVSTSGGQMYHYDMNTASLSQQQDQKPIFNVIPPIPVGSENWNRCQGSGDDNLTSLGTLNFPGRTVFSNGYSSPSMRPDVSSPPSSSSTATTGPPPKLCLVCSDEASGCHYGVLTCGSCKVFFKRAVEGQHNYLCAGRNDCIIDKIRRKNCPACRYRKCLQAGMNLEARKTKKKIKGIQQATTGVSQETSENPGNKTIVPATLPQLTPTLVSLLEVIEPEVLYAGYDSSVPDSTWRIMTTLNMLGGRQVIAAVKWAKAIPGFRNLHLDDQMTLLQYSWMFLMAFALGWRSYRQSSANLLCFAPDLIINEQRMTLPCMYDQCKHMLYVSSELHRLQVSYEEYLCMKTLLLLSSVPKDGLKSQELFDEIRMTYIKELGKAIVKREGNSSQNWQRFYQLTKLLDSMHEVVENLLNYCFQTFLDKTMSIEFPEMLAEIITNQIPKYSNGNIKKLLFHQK
Summary of the method: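 Compounds in DMSO, alongside positive controls, were added to GR-bla HeLa reporter cells and incubated 18 h at 37 C; GRE-driven beta-lactamase was detected by fluorescence after 2 h with FRET substrate at room temperature.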

[10] = target: Glucocorticoid receptor (Homo sapiens) (UniProt P04150); experiment: qHTS assay to identify small molecule antagonists of the glucocorticoid receptor (GR) signaling pathway (AID 720692; active means well fitted inhibition curve with a large enough effect in the signal ratio in the repeat runs, not every such curve was filed as active; the % refers to the signal ratio)
Summary of the method: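 In a 1536-well cell format, compounds were added 4 h after seeding GR-bla HeLa cells, together with dexamethasone at 5 nM final; reporter activity was measured by FRET-substrate fluorescence following 18 h at 37 C.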

[11] = qHTS assay to identify small molecule antagonists of the glucocorticoid receptor (GR) signaling pathway - cell viability counter screen (AID 720693); further: nearly all actives have a fitted effect of over 55% in size
[12] = qHTS assay for identifying genotoxic compounds that show differential cytotoxicity against isogenic chicken DT40 cell lines with known DNA damage response pathways - wild type cell line (AID 743012); further: nearly all actives have a fitted effect of over 60% in size; further: potency means the concentration at half of the fitted maximal effect
Summary of the method: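 Viability of DNA repair-proficient chicken DT40 cells was assessed by CellTiter-Glo luminescence following 40 h compound exposure at 37 C/5% CO2.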

[13] = qHTS assay for identifying genotoxic compounds that show differential cytotoxicity against isogenic chicken DT40 cell lines with known DNA damage response pathways - Rev3 mutant cell line (AID 743014); further: nearly all actives have a fitted effect of over 55% in size; further: potency means the concentration at half of the fitted maximal effect
[14] = qHTS assay for identifying genotoxic compounds that show differential cytotoxicity against isogenic chicken DT40 cell lines with known DNA damage response pathways - Rad54/Ku70 mutant cell line (AID 743015); further: nearly all actives have a fitted effect of over 60% in size; further: potency means the concentration at half of the fitted maximal effect
[15] = qHTS assay to identify small molecule antagonists of the androgen receptor (AR) signaling pathway - cell viability counter screen (AID 743033; further: nearly all actives have a fitted effect of over 45% in size)
[16] = qHTS assay to identify small molecule antagonists of the androgen receptor (AR) signaling pathway using the MDA cell line - cell viability counter screen (AID 743041; further: nearly all actives have a fitted effect of over 45% in size)
Summary of the method: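 In this qHTS counter assay, fluorescence intensity after CellTiter-Fluor addition indicated viability of MDA-kb2 AR-luc cells given compounds and R1881 for 16 h at 37C.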

[17] = target: Androgen receptor (Homo sapiens) (UniProt P10275); experiment: qHTS assay to identify small molecule antagonists of the androgen receptor (AR) signaling pathway (AID 743035; active means well fitted inhibition curve with a large enough effect in the signal ratio in the repeat runs, not every such curve was filed as active; the % refers to the signal ratio; further: potency means the concentration at half of the fitted maximal effect)
Sequence of Androgen receptor (Homo sapiens) (P10275 whole entry, looked up): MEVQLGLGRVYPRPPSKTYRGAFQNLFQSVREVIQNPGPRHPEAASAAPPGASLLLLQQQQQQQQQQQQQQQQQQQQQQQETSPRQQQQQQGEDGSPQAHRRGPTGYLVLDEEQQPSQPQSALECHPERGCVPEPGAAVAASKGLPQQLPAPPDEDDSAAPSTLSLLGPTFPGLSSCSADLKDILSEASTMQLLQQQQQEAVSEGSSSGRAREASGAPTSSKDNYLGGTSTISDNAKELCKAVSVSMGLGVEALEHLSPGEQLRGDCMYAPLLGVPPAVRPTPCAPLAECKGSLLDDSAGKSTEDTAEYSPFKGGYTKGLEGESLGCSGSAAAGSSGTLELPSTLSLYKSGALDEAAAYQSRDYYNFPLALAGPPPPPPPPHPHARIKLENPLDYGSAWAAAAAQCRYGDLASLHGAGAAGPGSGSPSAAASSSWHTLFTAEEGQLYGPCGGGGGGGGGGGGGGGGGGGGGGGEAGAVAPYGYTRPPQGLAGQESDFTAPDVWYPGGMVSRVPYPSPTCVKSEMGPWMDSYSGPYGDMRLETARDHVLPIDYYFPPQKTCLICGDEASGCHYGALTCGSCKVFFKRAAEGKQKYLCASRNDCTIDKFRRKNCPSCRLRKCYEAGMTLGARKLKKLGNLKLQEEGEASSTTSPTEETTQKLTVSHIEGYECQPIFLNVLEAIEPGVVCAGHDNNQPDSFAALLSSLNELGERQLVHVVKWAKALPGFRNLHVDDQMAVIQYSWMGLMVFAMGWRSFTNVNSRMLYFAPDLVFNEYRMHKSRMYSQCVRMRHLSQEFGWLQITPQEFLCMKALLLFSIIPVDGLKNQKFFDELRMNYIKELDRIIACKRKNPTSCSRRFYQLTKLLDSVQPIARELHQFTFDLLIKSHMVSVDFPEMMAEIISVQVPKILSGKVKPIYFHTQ
Summary of the method: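 Reporter HEK293 cells were exposed to compounds and R1881 overnight (16 h, 37C); beta-lactamase activity was then quantified by FRET fluorescence.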

[18] = target: Androgen receptor (Homo sapiens) (UniProt P10275); experiment: qHTS assay to identify small molecule agonists of the androgen receptor (AR) signaling pathway (AID 743036; active means well fitted activation curve with a large enough effect in the signal ratio in the repeat runs, with a control signal flat, not every such curve was filed as active; the % refers to the signal ratio)
Summary of the method: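 Beta-lactamase under UAS control, stably integrated in HEK293 GripTite cells, reports receptor activation. After 16 h compound treatment, cells received FRET substrate for 2 h at room temperature before fluorescence reading.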

[19] = target: Androgen receptor (Homo sapiens) (UniProt P10275); experiment: qHTS assay to identify small molecule agonists of the androgen receptor (AR) signaling pathway using the MDA cell line (AID 743040; further: nearly all actives have a fitted effect of over 20% in size)
Summary of the method: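 Cell-based luciferase reporter: MDA-kb2, MMTV promoter (AR + GR response elements). 16 h compound exposure at 37C; ONE-Glo, 30 min RT, luminescence.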

[20] = target: Androgen receptor (Homo sapiens) (UniProt P10275); experiment: qHTS assay to identify small molecule antagonists of the androgen receptor (AR) signaling pathway using the MDA cell line (AID 743042; further: nearly all actives have a fitted effect of over 55% in size)
Summary of the method: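 MDA-kb2 cells (human breast carcinoma, stably carrying an MMTV-luciferase reporter responsive to AR and GR) were plated at 3,000 cells/well and preincubated 5 hr at 37C, then given compound plus R1881 agonist for 16 h. ONE-Glo luminescence was read.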
On the % scale 0 is the no-effect control and ±100 the full control effect.

C=CC(C)(O)CC/C=C(\C)CCC=C(C)C (stereo not drawn)
inactive and 4.33 µM (active): Potency [13]
inactive: outcome [1] | outcome [2] | outcome [3] | outcome [4] | outcome [5] | outcome [6] | outcome [7] | outcome [8] | Potency [9] | Potency [10] | outcome [11] | Potency [12] | Potency [14] | outcome [15]

CS(=O)(=O)c1ccc([C@@H](O)[C@@H](CF)NC(=O)C(Cl)Cl)cc1
active: Potency [12] 4.03 µM | Potency [13] 6.39 µM | Potency [14] 7.17 µM
inactive: fluorescence, % of fluorescein [1] 0.0111% [at 18.6 µM] | fluorescence, % of fluorescent control [2] 0.0627% [at 18.6 µM] | activity change [3] -0.0234% [at 18.6 µM] | fluorescence, % of fluorescent control [4] -0.0638% [at 18.6 µM] | fluorescence, % of Rose Bengal [5] 0.294% [at 18.6 µM] | fluorescence, % of fluorescent control [6] -0.0062% [at 18.6 µM] | fluorescence, % of fluorescein control [7] -0.0102% [at 18.6 µM] | fluorescence, % of fluorescent control [8] -0.0647% [at 18.6 µM] | Potency [9] | Potency [10] | outcome [11] | outcome [15] | Potency [16]

CCCCCCCCc1ccc(S(=O)(=O)O)cc1
inactive: outcome [1] | outcome [2] | outcome [3] | outcome [4] | outcome [5] | outcome [6] | outcome [7] | outcome [8] | Potency [9] | Potency [10] | outcome [11] | Potency [12] | Potency [13] | Potency [14] | Potency [16]

NC/C=C/C(=O)O
inactive: outcome [1] | outcome [2] | outcome [3] | outcome [4] | outcome [5] | outcome [6] | outcome [7] | outcome [8] | Potency [9] | Potency [10] | outcome [11] | Potency [12] | Potency [13] | Potency [14] | outcome [15] | Potency [16]

NC1=NCC2c3ccccc3Cc3ccccc3N12 (stereo not drawn)
active: Potency [12] 21.1 µM | Potency [13] 26.6 µM
inactive: outcome [1] | outcome [2] | outcome [3] | outcome [4] | outcome [5] | outcome [6] | outcome [7] | outcome [8] | Potency [9] | Potency [10] | outcome [11] | Potency [16]

CCCc1c2oc(C(=O)O)cc(=O)c2cc2c(=O)cc(C(=O)O)n(CC)c12
inactive: outcome [1] | outcome [2] | outcome [3] | outcome [4] | outcome [5] | outcome [6] | outcome [7] | outcome [8] | Potency [9] | Potency [10] | outcome [11] | Potency [12] | Potency [13] | Potency [14] | outcome [15] | Potency [16]

CCCCC(CC)COC(=O)COc1cc(Cl)c(Cl)cc1Cl (stereo not drawn)
inactive: outcome [1] | outcome [2] | outcome [3] | outcome [4] | outcome [5] | outcome [6] | outcome [7] | outcome [8] | Potency [9] | Potency [10] | outcome [11] | Potency [12] | Potency [13] | Potency [14] | outcome [15] | Potency [16]

Cc1nc(-c2ccccn2)ncc1C(=O)Nn1cc(C)c2cc(F)ccc21
inactive: outcome [1] | outcome [2] | outcome [3] | outcome [4] | outcome [5] | outcome [6] | outcome [7] | outcome [8] | Potency [9] | Potency [10] | outcome [11] | outcome [18] | Potency [19] | Potency [16]
active: Potency [12] 61.1 µM | Potency [13] 61.1 µM | Potency [14] 30.6 µM | Potency [17] 49 µM

CC(=O)OC(C)OC(C)=O
active: Potency [13] 70.7 µM
inactive: outcome [1] | outcome [2] | outcome [3] | outcome [4] | outcome [5] | outcome [6] | outcome [7] | outcome [8] | Potency [9] | Potency [10] | outcome [11] | Potency [12] | Potency [17] | outcome [18] | Potency [19] | Potency [16] | outcome [20]

O=C(O)c1ccccc1Nc1cc(Cl)ccc1C(=O)O
inactive: outcome [1] | outcome [2] | outcome [3] | outcome [4] | outcome [5] | outcome [6] | outcome [7] | outcome [8] | Potency [9] | Potency [10] | outcome [11] | Potency [12] | Potency [13] | Potency [14] | Potency [16]

CC(C)=CCCC(C)CCOC=O (stereo not drawn)
active: Potency [12] 48.6 µM | Potency [13] 27.3 µM | Potency [14] 27.3 µM
inactive: outcome [1] | outcome [2] | outcome [3] | outcome [4] | outcome [5] | outcome [6] | outcome [7] | outcome [8] | Potency [9] | Potency [10] | outcome [11]

Cc1ccc([N+](=O)[O-])cc1Cl
inactive: outcome [1] | outcome [2] | outcome [3] | outcome [4] | outcome [5] | outcome [6] | outcome [7] | outcome [8] | Potency [9] | Potency [10] | outcome [11] | Potency [13] | Potency [14] | outcome [15] | Potency [16]

CCCNC(C)C(=O)Nc1c(C)csc1C(=O)OC (stereo not drawn)
inactive: fluorescence, % of fluorescein [1] -0.0722% [at 18.6 µM] | fluorescence, % of fluorescent control [2] -0.0092% [at 18.6 µM] | activity change [3] -0.0482% [at 18.6 µM] | fluorescence, % of fluorescent control [4] 0.0164% [at 18.6 µM] | fluorescence, % of Rose Bengal [5] -0.056% [at 18.6 µM] | fluorescence, % of fluorescent control [6] -0.0067% [at 18.6 µM] | fluorescence, % of fluorescein control [7] 0.063% [at 18.6 µM] | fluorescence, % of fluorescent control [8] 0.025% [at 18.6 µM] | Potency [9] | Potency [10] | outcome [11] | Potency [12] | outcome [15] | Potency [16]

O=C1CCCc2ccccc21
inactive: outcome [1] | outcome [2] | outcome [3] | outcome [4] | outcome [5] | outcome [6] | outcome [7] | outcome [8] | Potency [9] | Potency [10] | outcome [11] | Potency [12] | Potency [13] | Potency [14] | outcome [15]

O=c1oc2c(O)c(O)cc3c(=O)oc4c(O)c(O)cc1c4c23
inactive: outcome [1] | outcome [2] | outcome [3] | outcome [4] | outcome [5] | outcome [6] | outcome [7] | outcome [8] | Potency [9] | Potency [10] | outcome [11] | Potency [12] | Potency [13] | Potency [14] | outcome [15]

CC(C)S
inactive: outcome [1] | outcome [2] | outcome [3] | outcome [4] | outcome [5] | outcome [6] | outcome [7] | outcome [8] | Potency [9] | Potency [10] | outcome [11] | Potency [12] | Potency [13] | Potency [14] | outcome [15] | Potency [16]
